# Source: PubChem BioAssay
# “And” between values parts separate entries of the source, which are not always exact repeats. Equal entries are not always repeated. Inconclusive results are not listed. The source made the active and inactive calls.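 Rule for the calls, unless noted: active = compound raises insulin release from rat beta cells at 5 mM glucose, no numeric limit stated; inactive = the rest.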
# Experiments:
# [1] = liver-stage malaria parasite growth inhibition, primary screen, cell-based, HepG2, luciferase luminescence, HepG2 viability (AID 624349; in the data active = parasite load remaining mostly below about 12%, no sharp cut-off; inactive = mostly above about 10%;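 note: 100% = mean of DMSO negative control wells on the same plate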); settings: P. berghei liver stage in HepG2, luciferase luminescence, concentration not given here; parasite load remaining: stronger effect = lower value; viability: measured here: HepG2 viability without parasites
# [2] = stimulators of nuclear beta-catenin in C2C12, primary screen, imaging, WNT3A-conditioned medium, mouse C2C12, NPC library (AID 1117326; in the data active = nuclear beta-catenin stimulation mostly above about 4.2%, no sharp cut-off; inactive = mostly below about 10%); settings: stronger effect = higher value
# [3] = stimulators of insulin release from INS-1E, primary screen, cell-based, 5 mM glucose, NPC library (AID 1117329); settings: rat INS-1E insulin secretion, at 10 µM, stronger effect = higher value
# [4] = growth inhibition of GSK3B-pretreated HCT116 cells – cell-based, CellTiter-Glo, 0.2 to 20 µM (AID 1117336;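 active = compounds lowering colon cancer cell viability after pretreatment blocking the GSK3B kinase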); settings: HCT116 viability after GSK3B inhibitor, at 20 µM, stronger effect = higher value
# [5] = inhibition of endothelial tube formation, primary screen, imaging, VEGF stimulated, CD31 staining, tube area, NPC library (AID 1117340;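 active = compound that reduces growth-factor-driven endothelial tube area in a mixed cell culture, no cutoff stated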); settings: VEGF-stimulated ADSC/ECFC co-culture, at 10 µM, stronger effect = higher value
# [6] = glucagon-like peptide 1 release enhancers, primary assay, NCI-H716 cell line, NPC library (AID 1117341;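 active = compound raises GLP1 secretion from the human gut endocrine cells, with no numeric limit stated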); settings: NCI-H716 cells, at 10 µM, stronger effect = higher value
# [7] = HCT116 colon cancer cell growth inhibition, primary screen, CellTiter-Glo luminescence, NPC library (AID 1117342;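 active = compounds that lower survival of HCT116 colon cancer cells in the luminescence readout, no numeric limit stated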); settings: at 20 µM (top of the series)
# [8] = CellTiter-Glo luminescent readout of SW480 viability loss, NPC library primary (AID 1117343;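 active = compounds that lower viability of the colon cancer cells in the luminescence readout, with no numeric limit stated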); settings: CellTiter-Glo luminescence; at 20 µM (top of the series) unless noted
# [9] = decreased DLD-1 cellular survival, CellTiter-Glo luminescent readout, NPC compound collection, primary HTS (AID 1117346;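 active = compounds that lower survival of DLD-1 colon cancer cells in the luminescence readout, no cutoff given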); settings: DLD-1 viability, CellTiter-Glo luminescence; at 20 µM (top of the series)
# [10] = sensitizers of A549 cells to miR-34 induction, primary screen, imaging, A549 dox-inducible miR-34, nuclei and caspase counts (AID 1347080;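 active = compounds whose cell count with miR-34 switched on is under 0.7 times the count with it off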); settings: A549 miR-34 inducible, Hoechst nuclei count, 48 h
# [11] = survival rescue of mitochondrial mutant cells in low glucose, primary screen, MELAS cybrids, Rieske KO mouse fibroblasts, CellTiter-Glo (AID 1508586;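 active = mean z-score across replicates of 1.96 or higher in either the MELAS or the Rieske mutant cell line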;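 note: z relative to plate mean and SD of compound and empty wells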)
# [12] = viability rescue of complex I mutant cybrids, primary screen, cell-based, galactose medium, ATP luminescence (AID 1645843;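 active = z-score of at least 1.8 in each of two replicates, scored against plate mean and spread of sample wells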;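 note: positive z means more ATP and so rescue of galactose-driven cybrid death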); settings: complex I mutant cybrid cells, 72 h, stronger effect = higher value
# [13] = hESC survival regulators, cell-based (AID 493140; call rule not given here;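 note: cells exposed to compounds for four days before counting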); settings: human embryonic stem cell survival screen; stronger effect = higher value
# [14] = target: ATP-dependent translocase ABCB1 (Homo sapiens) (UniProt P08183); assay: MDR1 (ABCB1) efflux transporter inhibition, cell-based (AID 377; in the data active = fluorescence slope change above about 50%); settings: MDR1-expressing cells, fluorescent substrate accumulation slope; stronger effect = higher value; concentration not given here
# [15] = target: NAD(+) hydrolase SARM1 (Homo sapiens) (UniProt Q6SZW1); assay: SARM1 TIR NADase inhibitors, cell lysate, NAD-Glo luminescence (AID 1508614;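 active = compound whose remaining NAD level is above about 45 nM, limit read from the data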;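 note: higher remaining NAD means stronger inhibition of SARM1 NADase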); settings: SAM-TIR HEK293T lysate NADase, at 1 µM, stronger effect = higher value
# [16] = target: Mitogen-activated protein kinase 7 (Homo sapiens) (UniProt Q13164); assay: ERK5 transactivation activators in reporter cells, primary screen, cell-based, HTS (AID 1508626;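 active = luciferase signal above three times the same-plate solvent-only control wells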;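 note: luciferase driven by Gal4-ERK5 fusion binding five Gal4 sites before minimal TATA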); settings: HeLa Gal4-ERK5 transactivation, 18 h, at 5 µM, stronger effect = higher value
# [17] = stronger effect = lower value, cell number ratio, induced over uninduced
# [18] = measured here: relative caspase fold change +Dox/-Dox
# [19] = measured here: total cells with miR-34 induction, stronger effect = lower value
# [20] = measured here: total cells without miR-34 induction
# [21] = MELAS cybrid survival, CellTiter-Glo 48 h, stronger effect = higher value
# [22] = Rieske KO mouse fibroblast survival, CellTiter-Glo 72 h
# Sequence of NAD(+) hydrolase SARM1 (Homo sapiens) (Q6SZW1 whole entry, looked up, the tested form may be a part): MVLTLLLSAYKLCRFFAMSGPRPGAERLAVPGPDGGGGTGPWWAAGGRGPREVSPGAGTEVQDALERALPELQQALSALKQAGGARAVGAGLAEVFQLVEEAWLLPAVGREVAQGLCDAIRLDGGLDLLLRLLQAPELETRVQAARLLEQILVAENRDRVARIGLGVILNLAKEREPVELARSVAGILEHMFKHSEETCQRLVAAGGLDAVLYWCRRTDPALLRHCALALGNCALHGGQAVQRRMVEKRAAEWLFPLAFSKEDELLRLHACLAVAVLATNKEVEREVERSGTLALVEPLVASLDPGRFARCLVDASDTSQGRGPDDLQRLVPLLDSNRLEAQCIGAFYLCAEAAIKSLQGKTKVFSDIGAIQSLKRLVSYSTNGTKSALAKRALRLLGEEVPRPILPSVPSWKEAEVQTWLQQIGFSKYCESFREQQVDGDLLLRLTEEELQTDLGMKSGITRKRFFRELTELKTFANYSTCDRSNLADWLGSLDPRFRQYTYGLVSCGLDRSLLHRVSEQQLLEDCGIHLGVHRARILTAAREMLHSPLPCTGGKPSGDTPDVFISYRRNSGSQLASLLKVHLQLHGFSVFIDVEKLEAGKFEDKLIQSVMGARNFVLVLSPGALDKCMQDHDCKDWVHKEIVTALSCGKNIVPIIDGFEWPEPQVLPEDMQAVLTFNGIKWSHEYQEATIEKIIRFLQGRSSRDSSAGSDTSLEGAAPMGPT
# Sequence of ATP-dependent translocase ABCB1 (Homo sapiens) (P08183 whole entry, looked up): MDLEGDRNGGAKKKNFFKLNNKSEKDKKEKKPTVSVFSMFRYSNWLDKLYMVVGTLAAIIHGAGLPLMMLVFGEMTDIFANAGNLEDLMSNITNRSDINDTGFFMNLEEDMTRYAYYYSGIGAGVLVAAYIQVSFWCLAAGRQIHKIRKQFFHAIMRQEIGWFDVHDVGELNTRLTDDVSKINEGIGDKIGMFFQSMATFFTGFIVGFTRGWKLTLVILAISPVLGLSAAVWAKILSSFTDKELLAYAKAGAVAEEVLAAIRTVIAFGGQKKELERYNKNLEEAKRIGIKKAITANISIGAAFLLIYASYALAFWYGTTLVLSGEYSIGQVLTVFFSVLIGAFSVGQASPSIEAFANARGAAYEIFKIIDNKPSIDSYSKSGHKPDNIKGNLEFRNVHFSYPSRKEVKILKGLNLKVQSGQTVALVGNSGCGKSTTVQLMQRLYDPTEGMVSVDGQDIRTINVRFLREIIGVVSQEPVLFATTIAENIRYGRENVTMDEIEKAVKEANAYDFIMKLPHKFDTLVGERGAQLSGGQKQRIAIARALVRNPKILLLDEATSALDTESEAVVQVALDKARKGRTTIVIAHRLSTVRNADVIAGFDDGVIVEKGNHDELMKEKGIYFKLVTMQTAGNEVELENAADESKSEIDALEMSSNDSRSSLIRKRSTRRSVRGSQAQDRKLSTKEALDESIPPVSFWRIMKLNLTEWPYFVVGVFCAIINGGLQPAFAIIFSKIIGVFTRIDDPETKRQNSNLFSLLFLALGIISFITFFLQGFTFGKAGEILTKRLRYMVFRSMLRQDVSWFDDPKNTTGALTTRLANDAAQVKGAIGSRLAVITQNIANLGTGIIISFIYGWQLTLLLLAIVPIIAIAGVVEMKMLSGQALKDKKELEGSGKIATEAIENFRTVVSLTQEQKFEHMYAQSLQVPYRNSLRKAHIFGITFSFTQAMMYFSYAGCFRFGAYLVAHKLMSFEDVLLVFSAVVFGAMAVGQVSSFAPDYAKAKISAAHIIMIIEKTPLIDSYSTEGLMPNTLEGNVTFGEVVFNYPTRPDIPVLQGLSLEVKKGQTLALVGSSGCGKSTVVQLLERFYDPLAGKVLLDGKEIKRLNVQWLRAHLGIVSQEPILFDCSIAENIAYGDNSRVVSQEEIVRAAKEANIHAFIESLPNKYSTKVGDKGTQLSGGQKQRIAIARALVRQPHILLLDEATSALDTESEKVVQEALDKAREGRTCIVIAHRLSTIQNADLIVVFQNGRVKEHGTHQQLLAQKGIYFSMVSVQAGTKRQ
# Sequence of Mitogen-activated protein kinase 7 (Homo sapiens) (Q13164 whole entry, looked up, the tested form may be a part): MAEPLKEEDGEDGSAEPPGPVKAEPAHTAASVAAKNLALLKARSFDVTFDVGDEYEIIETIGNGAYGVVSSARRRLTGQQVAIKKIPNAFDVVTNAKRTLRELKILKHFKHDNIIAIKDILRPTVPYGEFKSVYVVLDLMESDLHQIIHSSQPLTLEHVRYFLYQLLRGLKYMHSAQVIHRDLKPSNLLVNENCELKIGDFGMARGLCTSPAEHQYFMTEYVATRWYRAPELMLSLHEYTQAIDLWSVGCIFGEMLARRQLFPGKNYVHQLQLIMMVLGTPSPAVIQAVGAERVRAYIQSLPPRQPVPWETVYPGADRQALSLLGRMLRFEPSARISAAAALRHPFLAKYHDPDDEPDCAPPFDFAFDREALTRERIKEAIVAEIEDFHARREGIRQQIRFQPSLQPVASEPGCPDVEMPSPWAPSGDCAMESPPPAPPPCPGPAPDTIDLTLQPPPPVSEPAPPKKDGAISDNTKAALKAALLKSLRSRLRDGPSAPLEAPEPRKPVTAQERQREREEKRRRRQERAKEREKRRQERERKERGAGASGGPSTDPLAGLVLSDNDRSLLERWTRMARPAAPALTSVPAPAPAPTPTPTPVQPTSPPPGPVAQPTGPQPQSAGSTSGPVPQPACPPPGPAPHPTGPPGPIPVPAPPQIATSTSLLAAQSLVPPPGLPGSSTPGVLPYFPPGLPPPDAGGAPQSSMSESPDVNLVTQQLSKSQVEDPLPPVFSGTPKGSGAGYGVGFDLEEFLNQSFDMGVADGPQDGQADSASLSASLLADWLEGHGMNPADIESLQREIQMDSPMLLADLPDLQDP
structure (smiles),measurement,setting,value
CCOC(=O)/C=C(C)/C=C/C=C(C)/C=C/c1c(C)cc(OC)c(C)c1C,parasite load remaining,[1],13.4% (inactive)
same,viability,[1],74%
same,nuclear beta-catenin stimulation,[2]; at 10 µM,-2.1% (inactive)
same,nuclear beta-catenin stimulation,"[2]; stimulation, at 2 µM",-0.4%
same,insulin secretion stimulation,[3],2.6% (inactive)
same,viability decrease,[4],62.2% (active)
same,tube area decrease,[5],3.9% (inactive)
same,GLP1 secretion stimulation,[6],-2.9% (inactive)
same,inhibition of viability,[7],59.4% (active)
same,viability decrease (inhibition),[8],60.3% (active)
same,viability decrease (inhibition),[9],25.3% (inactive)
same,fold change,[10]; [17],0.857 (inactive)
same,fold change,[10]; [18],1
same,cell count,[10]; [19],9250
same,cell count,[10]; [20],10800
same,z-score,[11]; [21],0.196 (inactive) and -0.0105 (inactive)
same,z-score,[11]; [22],0.164 and -0.496
same,z-score,[12],-1.38 (inactive)
CCOC(=O)Nc1ccc2c(c1)N(C(=O)CCN1CCOCC1)c1ccccc1S2,survival,[13],4.83 (inactive)
same,parasite load remaining,[1],99.9% (inactive)
same,viability,[1],97.4%
same,nuclear beta-catenin stimulation,[2]; at 10 µM,-0.6% (inactive)
same,nuclear beta-catenin stimulation,"[2]; stimulation, at 2 µM",1.1%
same,insulin secretion stimulation,[3],1.7% (inactive)
same,viability decrease,[4],-14.2% (inactive)
same,tube area decrease,[5],4% (inactive)
same,GLP1 secretion stimulation,[6],-2.4% (inactive)
same,inhibition of viability,[7],15.2% (inactive)
same,viability decrease (inhibition),[8],17.8% (inactive)
same,viability decrease (inhibition),[9],-16.3% (inactive)
same,fold change,[10]; [17],0.922 (inactive)
same,fold change,[10]; [18],1.07
same,cell count,[10]; [19],8790
same,cell count,[10]; [20],9540
same,z-score,[11]; [21],0.935 (inactive)
same,z-score,[11]; [22],0.145
CC(C)(C)C(=O)OCOC(=O)[C@@H]1N2C(=O)[C@@H](NC(=O)[C@H](N)c3ccccc3)[C@H]2SC1(C)C,survival,[13],8.83 (inactive)
same,parasite load remaining,[1],105% (inactive)
same,viability,[1],75%
same,nuclear beta-catenin stimulation,[2]; at 10 µM,-2.4% (inactive)
same,nuclear beta-catenin stimulation,"[2]; stimulation, at 2 µM",-1.3%
same,insulin secretion stimulation,[3],2.2% (inactive)
same,viability decrease,[4],-4.7% (inactive)
same,tube area decrease,[5],-15.2% (inactive)
same,GLP1 secretion stimulation,[6],2.6% (inactive)
same,inhibition of viability,[7],-17.9% (inactive)
same,viability decrease (inhibition),[8],5.3% (inactive)
same,viability decrease (inhibition),[9],-16.8% (inactive)
same,fold change,[10]; [17],0.926 (inactive)
same,fold change,[10]; [18],0.701
same,cell count,[10]; [19],9310
same,cell count,[10]; [20],10100
same,z-score,[11]; [21],-1.1 (inactive)
same,z-score,[11]; [22],-0.251
NC(=O)OCC(O)COc1ccc(Cl)cc1 (centres undefined),fluorescence slope change,[14],58.8% (active)
same,survival,[13],16.6 (inactive)
same,parasite load remaining,[1],52.4% (inactive) and 99.4% (inactive)
same,viability,[1],46% and 92.9%
same,nuclear beta-catenin stimulation,[2]; at 10 µM,-1.4% (inactive)
same,nuclear beta-catenin stimulation,"[2]; stimulation, at 2 µM",-0.6%
same,insulin secretion stimulation,[3],1.2% (inactive)
same,viability decrease,[4],0.2% (inactive)
same,tube area decrease,[5],-23.7% (inactive)
same,GLP1 secretion stimulation,[6],-0.6% (inactive)
same,inhibition of viability,[7],8.4% (inactive)
same,viability decrease (inhibition),[8],4.1% (inactive)
same,viability decrease (inhibition),[9],11.4% (inactive)
same,fold change,[10]; [17],0.864 (inactive)
same,fold change,[10]; [18],2.23
same,cell count,[10]; [19],8110
same,cell count,[10]; [20],9380
same,z-score,[11]; [21],-0.968 (inactive)
same,z-score,[11]; [22],-0.0882
FCOC(C(F)(F)F)C(F)(F)F,nuclear beta-catenin stimulation,[2]; at 10 µM,-1.9% (inactive)
same,nuclear beta-catenin stimulation,"[2]; stimulation, at 2 µM",-0.4%
same,insulin secretion stimulation,[3],5.1% (inactive)
same,viability decrease,[4],-4.6% (inactive)
same,tube area decrease,[5],8.2% (inactive)
same,GLP1 secretion stimulation,[6],-1.9% (inactive)
same,inhibition of viability,[7],-0.4% (inactive)
same,viability decrease (inhibition),[8],-3.5% (inactive)
same,viability decrease (inhibition),[9],7.5% (inactive)
same,fold change,[10]; [17],0.911 (inactive)
same,fold change,[10]; [18],1.07
same,cell count,[10]; [19],8640
same,cell count,[10]; [20],9480
same,remaining NAD,[15],10 nM (inactive)
O=C(O)CCc1nc2ccccc2[nH]1,nuclear beta-catenin stimulation,[2]; at 10 µM,2.8% (inactive)
same,nuclear beta-catenin stimulation,"[2]; stimulation, at 2 µM",2.5%
same,insulin secretion stimulation,[3],-1.6% (inactive)
same,viability decrease,[4],3.65% (inactive)
same,tube area decrease,[5],-5.8% (inactive)
same,GLP1 secretion stimulation,[6],3.5% (inactive)
same,inhibition of viability,[7],-11.8% (inactive)
same,viability decrease (inhibition),[8],106% (active)
same,viability decrease (inhibition),[9],5.2% (inactive)
same,fold change,[10]; [17],0.93 (inactive)
same,fold change,[10]; [18],1.12
same,cell count,[10]; [19],8680
same,cell count,[10]; [20],9340
same,remaining NAD,[15],10 nM (inactive)
C/C(=C(\CCOP(=O)(O)O)SC(=O)c1ccccc1)N(C=O)Cc1cnc(C)nc1N,survival,[13],11 (inactive)
same,parasite load remaining,[1],106% (inactive)
same,viability,[1],102%
same,nuclear beta-catenin stimulation,[2]; at 10 µM,-2.6% (inactive)
same,nuclear beta-catenin stimulation,"[2]; stimulation, at 2 µM",-0.9%
same,insulin secretion stimulation,[3],1.6% (inactive)
same,viability decrease,[4],-1.5% (inactive)
same,tube area decrease,[5],-4.8% (inactive)
same,GLP1 secretion stimulation,[6],-2.7% (inactive)
same,inhibition of viability,[7],4.6% (inactive)
same,viability decrease (inhibition),[8],-2.1% (inactive)
same,viability decrease (inhibition),[9],-1% (inactive)
same,fold change,[10]; [17],0.873 (inactive)
same,fold change,[10]; [18],1.12
same,cell count,[10]; [19],8510
same,cell count,[10]; [20],9750
same,z-score,[11]; [21],0.178 (inactive)
same,z-score,[11]; [22],0.46
OC[C@@H](O)[C@@H](O[C@@H]1O[C@H](CO)[C@H](O)[C@H](O)[C@H]1O)[C@H](O)[C@@H](O)CO,nuclear beta-catenin stimulation,[2]; at 10 µM,2% (inactive)
same,nuclear beta-catenin stimulation,"[2]; stimulation, at 2 µM",0.9%
same,insulin secretion stimulation,[3],2.3% (inactive)
same,viability decrease,[4],22.6% (inactive)
same,tube area decrease,[5],-0.6% (inactive)
same,GLP1 secretion stimulation,[6],-0.5% (inactive)
same,inhibition of viability,[7],6.7% (inactive)
same,viability decrease (inhibition),[8],20% (inactive)
same,viability decrease (inhibition),[9],3.4% (inactive)
same,fold change,[10]; [17],0.928 (inactive)
same,fold change,[10]; [18],0.884
same,cell count,[10]; [19],8700
same,cell count,[10]; [20],9370
same,remaining NAD,[15],10 nM (inactive)
same,luciferase signal,[16],56 AU (inactive)
O=C(O)c1ccc[n+]([O-])c1,nuclear beta-catenin stimulation,[2]; at 10 µM,-0.8% (inactive)
same,nuclear beta-catenin stimulation,"[2]; stimulation, at 2 µM",2%
same,insulin secretion stimulation,[3],-0.6% (inactive)
same,viability decrease,[4],-4.35% (inactive)
same,tube area decrease,[5],11.3% (active)
same,GLP1 secretion stimulation,[6],0% (inactive)
same,inhibition of viability,[7],-1.7% (inactive)
same,viability decrease (inhibition),[8],14.2% (inactive)
same,viability decrease (inhibition),[9],-2.85% (inactive)
same,fold change,[10]; [17],0.936 (inactive)
same,fold change,[10]; [18],0.969
same,cell count,[10]; [19],8660
same,cell count,[10]; [20],9250
same,remaining NAD,[15],10 nM (inactive)
O=C(O)Cc1sc(-c2ccccc2)nc1-c1ccc(Cl)cc1,parasite load remaining,[1],43.2% (inactive)
same,viability,[1],106%
same,nuclear beta-catenin stimulation,[2]; at 10 µM,-0.8% (inactive)
same,nuclear beta-catenin stimulation,"[2]; stimulation, at 2 µM",-0.1%
same,insulin secretion stimulation,[3],3.3% (inactive)
same,viability decrease,[4],18.7% (inactive)
same,tube area decrease,[5],11.7% (inactive)
same,GLP1 secretion stimulation,[6],-0.5% (inactive)
same,inhibition of viability,[7],43.2% (inactive)
same,viability decrease (inhibition),[8],32.4% (inactive)
same,viability decrease (inhibition),[9],16.6% (inactive)
same,fold change,[10]; [17],0.887 (inactive)
same,fold change,[10]; [18],0.944
same,cell count,[10]; [19],10000
same,cell count,[10]; [20],11300
same,z-score,[11]; [21],-0.576 (inactive) and -0.0336 (inactive)
same,z-score,[11]; [22],-0.115 and 0.182
same,z-score,[12],1.28 (inactive)
CC[N+](C)(CC)CCOC(=O)C1c2ccccc2Oc2ccccc21,survival,[13],18.2 (inactive)
same,parasite load remaining,[1],64.6% (inactive)
same,viability,[1],67.1%
same,nuclear beta-catenin stimulation,[2]; at 10 µM,-0.9% (inactive)
same,nuclear beta-catenin stimulation,"[2]; stimulation, at 2 µM",0.8%
same,insulin secretion stimulation,[3],2.6% (inactive)
same,viability decrease,[4],-10.2% (inactive)
same,tube area decrease,[5],-0.8% (inactive)
same,GLP1 secretion stimulation,[6],-4.5% (inactive)
same,inhibition of viability,[7],6% (inactive)
same,viability decrease (inhibition),[8],1.5% (inactive)
same,viability decrease (inhibition),[9],-6.1% (inactive)
same,fold change,[10]; [17],0.995 (inactive)
same,fold change,[10]; [18],0.614
same,cell count,[10]; [19],9340
same,cell count,[10]; [20],9380
same,z-score,[11]; [21],0.613 (inactive)
same,z-score,[11]; [22],0.177
